The record followed here is the OligoGym collection.
Note: reference of the scale not given here.

For the first assay, the target named is WFDC8. In words: pooled miR-30 sensor sort-seq; sequence = guide strand. The settings on record: shRNA.
As to TCTCTTTGGGACATAACCCTGG, the sensor-assay potency score (higher = more potent) was -0.176. ATCTGTGTTACATGAGTCCGGA: the sensor-assay potency score (higher = more potent) was -0.285. In the case of TTGTCCATCCTTAACAATTAAC, the sensor-assay potency score (higher = more potent) was -1.71. The sequence TTGTGTTTGATCTTCTTGGTCA displayed a sensor-assay potency score (higher = more potent) of 0.398. Take TATTTGAAGGGTGTGCAGCGGT: the sensor-assay potency score (higher = more potent) was -0.17. For the sequence TACATTTCAGTCCACAATGTGA, the sensor-assay potency score (higher = more potent) is -1.04. Still for that read-out and setting: with TTGGGTTTATCAATCTTGGTAC the figure was 0.104; with TGGATTCACAACATTTGTCTGT, -0.069. Take AAACCTTTTTTGACTGTCCAGG: the sensor-assay potency score (higher = more potent) is -1.14.

As to TTAACAATTAACATGCAGGCCG, the sensor-assay potency score (higher = more potent) is -0.341.

Take TTTTTGACTGTCCAGGCCCTGG: the sensor-assay potency score (higher = more potent) was -1.19. Still for that read-out and setting: as for TAACAATTAACATGCAGGCCGT, the figure is -0.862.

The next assay has as its target WFIKKN1. Described as above. The settings on record: shRNA.
The sequence TCGGCGTCCATATAGCAGCGGT yielded a sensor-assay potency score (higher = more potent) of -1.4. In turn, TTGTAGAGCACCAGCTGCCCGA displayed a sensor-assay potency score (higher = more potent) of -1.47.

TCTCTCGCTGGTGACTCTGCTT gave a sensor-assay potency score (higher = more potent) of -0.761.

Sequence TTGCCATACATCTGATCAGGGC returned a sensor-assay potency score (higher = more potent) of -0.931.
